Data on 9 compounds can be found in PubChem BioAssay (NCATS).

A short description of assay [1]: Cell Viability - LYMP2-008 (AID 980). Note: nearly all actives have a fitted effect of over 60% in size. Note: potency is the fitted concentration of half-maximal effect. An outline of the steps: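 LYMP2-008 lymphoblastoid cells (2500/well) plated 5 h, then treated 24 h at 37 C in complete medium. Viability read as intracellular ATP by CellTiter-Glo luminescence after 30 min at room temperature; AC50 from Hill fits.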
Assay [2] in a line: Cell Viability - LYMP2-010 (AID 981). Note: nearly all actives have a fitted effect of over 55% in size. Note: potency is the fitted concentration of half-maximal effect. An outline of the steps:
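Human lymphoblastoid LYMP2-010 cells (2500/well) treated 24 h at 37 C in complete medium; viability read as intracellular ATP by CellTiter-Glo luminescence. AC50 from Hill fits of concentration-response data; tetraoctylammonium bromide positive control.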

A short description of assay [3]: Cell Viability - LYMP2-012 (AID 982).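 Note: cellular ATP by luciferase luminescence where a drop means cytotoxicity; cells exposed to compound for one day before reading; nearly all actives have a fitted effect of over 55% in size.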 Note: potency is the fitted concentration of half-maximal effect.
Assay [4] in a line: Cell Viability - LYMP2-014 (AID 983).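 Note: plate controls were DMSO only for no effect and 92 µM tetraoctylammonium bromide for full effect; nearly all actives have a fitted effect of over 50% in size.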 Summed up: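 LYMP2-014 human lymphoblastoid cells, 2500/well, treated 24 h at 37 C in complete medium; viability by CellTiter-Glo ATP luminescence after 30 min at room temperature. AC50 from Hill fits of qHTS concentration-response; tetraoctylammonium bromide positive control.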
Assay [5] in a line: Cell Viability - LYMP2-016 (AID 984). Note: nearly all actives have a fitted effect of over 55% in size. Note: potency is the fitted concentration of half-maximal effect. Summed up:
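Cells were seeded at 2500 per well and rested 5 hr before a 24 hr compound exposure at 37 C. Viability was then gauged as cellular ATP by luciferase luminescence, with AC50 values fitted to the Hill equation.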

Assay [6] is described as follows: Cell Viability - LYMP2-018 (AID 985).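 Note: plate controls were DMSO only for no effect and tetraoctylammonium bromide at 92 µM for full effect; nearly all actives have a fitted effect of over 50% in size.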 An outline of the steps:
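Human lymphoblastoid LYMP2-018 cells, 2500/well, settled 5 hr at 37 C then exposed to compound 24 hr at 37 C; intracellular ATP measured by CellTiter-Glo luminescence. AC50 from Hill-equation concentration-response fits.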

Assay [7] is described as follows: Cell Viability - LYMP2-022 (AID 987). Note: nearly all actives have a fitted effect of over 55% in size. Note: potency is the fitted concentration of half-maximal effect. Summed up:
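LYMP2-022 lymphoblastoid cells (2500/well, complete medium) were treated with compounds for 24 hours at 37 C; intracellular ATP was then read by CellTiter-Glo luminescence after 30 min at room temperature. AC50 values were derived from Hill-equation fits.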

Assay [8] in a line: Cell Viability - LYMP2-024 (AID 988). Note: nearly all actives have a fitted effect of over 60% in size. Note: potency is the fitted concentration of half-maximal effect. An outline of the steps:
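Human lymphoblastoid LYMP2-024 cells (2500/well) rested 5 hr, then treated with compound for 24 hr at 37 C in complete medium. Viability was measured as intracellular ATP by CellTiter-Glo luminescence. AC50 values came from Hill-equation fits.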

Assay [9] is described as follows: Cell Viability - LYMP1-002 - Assay at 24 hr (AID 993). Note: potency is the fitted concentration of half-maximal effect. Summed up:
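Human lymphoblastoid LYMP1-002 cells (2500/well) treated 24 h at 37 °C; viability as intracellular ATP by CellTiter-Glo luminescence. Tetraoctylammonium bromide as positive control; AC50 from Hill-equation fits of qHTS concentration-response.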

The nature of assay [10]: Cell Viability - LYMP1-002 - Assay at 40 hr (AID 994). Note: nearly all actives have a fitted effect of over 60% in size. Note: potency is the fitted concentration of half-maximal effect. An outline of the steps:
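LYMP1-002 human lymphoblastoid cells (2500/well, complete medium) were treated with compounds for 40 hr at 37 C. Intracellular ATP was measured by CellTiter-Glo luminescence, and AC50 values came from Hill-equation fits of concentration-response data; tetraoctylammonium bromide was the positive control.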

Assay [11] addresses Alpha-galactosidase A (Homo sapiens) (UniProt P06280). Put plainly: Counterscreen for Glucocerebrosidase Inhibitors: qHTS Assay for Human alpha-Galactosidase at pH 4.5 (AID 992). Note: 0% is about no effect. Summed up: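 Enzyme at 2 nM final was combined with compound (0.7 nM to 77 uM) and 80 uM 4-methylumbelliferyl alpha-D-galactopyranoside in 50 mM citric acid, 0.005% Tween-20, pH 4.5. After 20 min at room temperature, fluorescence was read (Ex 365/Em 440 nm); AC50 came from Hill fits.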
In general terms: The purpose of a counterscreen is to sort out artefacts and off-target activity.

Assay [12] deals with alpha-glucosidase (Oryza sativa, rice) (UniProt Q653V4). Put plainly: Counterscreen for Glucocerebrosidase Inhibitors: qHTS Assay for Rice alpha-Glucosidase at pH 5.0 (AID 997).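 Note: 0% = full activity with enzyme and -100% = basal without enzyme.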 Summed up: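 Rice alpha-glucosidase (4 nM final) with 400 uM 4-methylumbelliferyl-alpha-D-glucopyranoside in citrate buffer pH 5.0, 20 min at room temperature, stopped at pH 10; fluorescence 365/440 nm, compounds 0.7 nM–77 uM, AC50 from Hill fits.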

Assay [13] can be described thus: qHTS Assay for Lipid Storage Modulators (AID 1519; calls by dose curve; for activity change, negative = inhibition: % is set by controls: 0 for no effect and ±100 for the full control effect). The conditions noted are these: Drosophila S3 cells, BODIPY lipid droplet/cell ratio, laser cytometry, cells loaded with oleic acid; for activity change, negative = inhibition: at 57.5 µM (top of the series). Summed up:
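Cells seeded at 5,000 per well were treated with compounds over a concentration series and loaded with oleic acid (400 uM, as added). Lipid droplet fluorescence (488 nm excitation, 500-530 nm channel) was read by laser-scanning cytometry and normalized to 20 uM Triacsin C.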
In general terms: qHTS replaces the single test concentration by a dilution series.

Assay [14] concerns the target DNA repair nuclease/redox regulator APEX1 (Homo sapiens) (UniProt P27695). Put plainly: qHTS Validation Assay for Inhibitors of the Human Apurinic/apyrimidinic Endonuclease 1 (APE1) (AID 1705;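 note: TAMRA fluorescence gain over two minutes as APE1 cuts a quenched THF abasic duplex; % is set by controls: 0 for no effect and ±100 for the full control effect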). An outline of the steps: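 qHTS, 1536-well. APE1 + cpd 15 min RT → 50 nM TAMRA/BHQ-2 THF-abasic dsDNA substrate → kinetic fluorescence, 3 reads/60 s; delta(read3−read1) = reaction progress. No-enzyme buffer = negative control.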

Assay [15] is described as follows: Counterscreen for APE1 Inhibitors: Fluorescent Dye Displacement Validation Assay (AID 1707).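 Note: plate controls were ThO with dsDNA and no compound for no effect and ThO without dsDNA for full effect.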 An outline of the steps:
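Thiazole Orange displacement from dsDNA: 250 nM ThO with 50 nM TAMRA-labelled abasic-site (tetrahydrofuran) duplex in 50 mM Tris-HCl pH7.5, 50mM NaCl, 2 mM MgCl2, 0.01% Tween-20. Loss of endpoint fluorescence (ex 480 nm, em 540 nm) flags DNA binders.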

In assay [16] the target is Endonuclease 4 (Escherichia coli (strain K12)) (UniProt P0A6C1). Description: Counterscreen for APE1 Inhibitors: qHTS Validation Assay for Inhibitors of Endonuclease IV (AID 1708). Note: % is set by controls: 0 for no effect and ±100 for the full control effect. Summed up:
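Concentration-response counterscreen run identically to the APE1 assay: 15 min room-temperature preincubation of 2 nM enzyme with compound, reaction started with 50 nM quenched abasic DNA, progress taken from kinetic fluorescence.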

A short description of assay [17]: qHTS for differential inhibitors of proliferation of Plasmodium falciparum line 7G8 (AID 1815).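 For activity change, negative = inhibition: plate controls were vehicle wells for no effect and reference inhibitor wells for full effect.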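 Note: parasite growth measured after three days of incubation.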 Note: potency is the fitted concentration of half-maximal effect.
The nature of assay [18]: qHTS for differential inhibitors of proliferation of Plasmodium falciparum line 3D7 (AID 1876). Note: potency is the fitted concentration of half-maximal effect.
[19] abbreviates: measured here: cell count channel max response.
Setting [20] is: measured here: lipid channel max response.

Where “and” joins values, the source holds several entries; their conditions need not be identical. Identical values can stand only once. Records with an inconclusive call do not appear. Calls of active or inactive are those of the source. Unless noted, calls come from the whole dose curve; as a rule, active = well fitted curve in the direction sought with a large enough effect; inconclusive = small, poorly fitted or top-dose-only effect, or another doubt; inactive = no such curve, though single readings can be large; an effect the other way counts as inactive or inconclusive. Numbered stars: 1 amine (or outer) side, 2 acyl side, 3 side chain; on linkers, the order of the positions; unused ones are H or OH. Bridge positions count the residues as written; N and C are the ends. Square brackets hold non-standard residues; d marks the D form. Peptide text beside a SMILES is read from it. I, II: the chains in the order shown. Actinocin(9to1) = Cc1c2oc3c(C)ccc(C(=O)[*:1])c3nc-2c(C(=O)[*:2])c(N)c1=O; NMeV = CN[C@H](C(=O)O)C(C)C; Sar = CNCC(=O)O

Sequence of Alpha-galactosidase A (Homo sapiens) (P06280 whole entry, looked up): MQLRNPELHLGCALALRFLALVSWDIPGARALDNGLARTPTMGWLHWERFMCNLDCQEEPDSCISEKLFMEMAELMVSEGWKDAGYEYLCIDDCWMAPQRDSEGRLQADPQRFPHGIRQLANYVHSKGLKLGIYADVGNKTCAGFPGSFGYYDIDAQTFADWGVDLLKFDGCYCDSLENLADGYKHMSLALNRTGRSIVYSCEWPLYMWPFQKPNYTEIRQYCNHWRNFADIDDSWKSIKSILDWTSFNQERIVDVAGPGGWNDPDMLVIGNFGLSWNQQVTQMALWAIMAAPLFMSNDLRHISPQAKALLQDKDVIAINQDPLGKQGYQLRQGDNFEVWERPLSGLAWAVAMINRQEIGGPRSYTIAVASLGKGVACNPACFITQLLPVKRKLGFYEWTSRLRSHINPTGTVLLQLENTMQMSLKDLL
Sequence of DNA repair nuclease/redox regulator APEX1 (Homo sapiens) (P27695 whole entry, looked up): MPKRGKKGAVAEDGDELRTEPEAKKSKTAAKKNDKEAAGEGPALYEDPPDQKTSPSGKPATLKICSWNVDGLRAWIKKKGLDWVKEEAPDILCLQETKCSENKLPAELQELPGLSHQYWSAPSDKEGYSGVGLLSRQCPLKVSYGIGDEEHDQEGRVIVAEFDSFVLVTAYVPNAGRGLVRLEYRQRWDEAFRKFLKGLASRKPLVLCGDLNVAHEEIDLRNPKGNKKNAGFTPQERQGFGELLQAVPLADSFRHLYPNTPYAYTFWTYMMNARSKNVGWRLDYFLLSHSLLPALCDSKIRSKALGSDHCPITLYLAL

For `O=C1OC(c2ccc(O)cc2)(c2ccc(O)cc2)c2ccccc21`, the Potency entry in [1], in [2], in assay [3], in assay [4], in assay [5] and in assay [6] was “inactive” throughout. The Potency entry in assay [7], in assay [8], in assay [9] and in assay [10] was “inactive” each time.

Turning to `C[C@@H]1C(=O)NC2=Nc3cccc(Cl)c3CN21`, the compound was called inactive in [11], in assay [12], in assay [15] and in assay [16]. In addition, the activity change, negative = inhibition in assay [13] was 2.07% (inactive). In addition, the max response in assay [13] (setting [19]) was -20.8%; in [13] (setting [20]), -17.8%. In addition, the Potency result in assay [14], in [17] and in [18] was “inactive” in each case.

As to `Oc1ccc(O)cc1`, the Potency in assay [1] is 50.1 µM (active); in assay [2], 39.8 µM (active); in [3], 50.1 µM (active); in [7], 39.8 µM (active); in assay [8], 50.1 µM (active); in [9] it was 39.8 µM (active). Further, the Potency was 8.91 µM (active) in assay [17] and 11.2 µM (active) in assay [18]. For the same compound, the Potency entry in assay [4], in assay [5] and in assay [14] was “inactive” in each case. For the same compound, the compound was called inactive in assay [11], in [12] and in assay [15]. In assay [13], the activity change, negative = inhibition was -1.63% (inactive) and -0.961% (inactive). The max response in assay [13] (setting [19]) is 3.88% and -20.5%; in assay [13] (setting [20]), 3.65% and -23.9%.

With `Oc1c(Cl)cc(Cl)cc1Sc1cc(Cl)cc(Cl)c1O`, the Potency in assay [1] is 31.6 µM (active); in assay [2], 50.1 µM (active); in [5], 39.8 µM (active); in assay [10], 50.1 µM (active). In assay [9], the Potency result was “inactive”. The activity change, negative = inhibition in [13] was 0.0363% (inactive). Besides, the max response in [13] (setting [19]) was 9.87%; in assay [13] (setting [20]) it was 13.2%.

On to `CCCC1O[C@@H]2C[C@H]3[C@@H]4CCC5=CC(=O)C=C[C@]5(C)[C@H]4[C@@H](O)C[C@]3(C)[C@]2(C(=O)CO)O1` (some centres undefined), for which the result in assay [11] and in [12] was inactive.

Take `Cc1c2oc3c(C)ccc(C(=O)N[C@@H]4C(=O)N[C@H](C(C)C)C(=O)N5CCC[C@H]5C(=O)N(C)CC(=O)N(C)[C@@H](C(C)C)C(=O)O[C@@H]4C)c3nc-2c(C(=O)N[C@@H]2C(=O)N[C@H](C(C)C)C(=O)N3CCC[C@H]3C(=O)N(C)CC(=O)N(C)[C@@H](C(C)C)C(=O)O[C@@H]2C)c(N)c1=O` (I: T[dV]P[Sar][NMeV] / II: T[dV]P[Sar][NMeV]; ester I:1-I:C, II:1-II:C; linker I:N-II:N via Actinocin(9to1)): the Potency was 0.0126 µM (active) in assay [7], 0.004 µM (active) in assay [8], 0.0079 µM (active) in [9] and 0.0032 µM (active) in assay [10].

Consider `CN1[C@@H]2CC[C@H]1CC(OC(=O)c1c[nH]c3ccccc13)C2` (some centres undefined), for which the compound was classed as inactive in assay [11] and in assay [12].

In the case of `CC/C(=C(/CC)c1ccc(O)cc1)c1ccc(O)cc1`, the Potency result in assay [1], in [4], in assay [5], in assay [6], in assay [7] and in assay [8] was “inactive” in each case. For the same compound, the Potency result in assay [9] and in [10] was “inactive” in each case. The activity change, negative = inhibition in [13] was 9.04% (inactive). Moreover, the max response in assay [13] (setting [19]) came to 9.58%; in assay [13] (setting [20]) it was 18.5%.

For the compound `C[C@]12CC[C@@H]3c4ccc(O)cc4CC[C@H]3[C@@H]1CC[C@@H]2O`, the Potency entry in assay [1], in assay [2], in [3], in assay [4], in assay [5] and in assay [7] was “inactive” in each case. In addition, the Potency entry in assay [8], in assay [9], in assay [10], in assay [14] and in assay [17] was “inactive” each time. The compound was called inactive in assay [11], in [12], in assay [15] and in [16].
